High-throughput results: PubChem, several laboratories
An excerpt weighted towards active compounds, which were near 3.5% of everything screened.
Anthrax LF inh2: anthrax lethal factor protease inhibition | multiplex microsphere protease cleavage assay, LF | inhibition, % at 10 µM | 360,000 tested, 0.12% active | AID 588501; also: plate controls were buffer without enzyme for full effect and enzyme alone for no effect
BoNT F protease: BoNT F light chain protease inhibition; 360,000 tested, 0.22% active; Multiplex microsphere protease cleavage assay, flow cytometry; inhibition, % at 10 µM; in the data active = inhibition above about 35%, passing the limit was not always enough; inconclusive = no clear call, values can overlap the other calls; also: plate controls were buffer without enzyme for full effect and enzyme alone for no effect
BoNT-A LC inh2: inhibitors of Botulinum neurotoxin A light chain protease; AID 588499; inhibition, % at 10 µM; multiplex microsphere protease substrate cleavage, flow cytometry; 360,000 tested, 0.17% active; also: plate controls were buffer without enzyme for full effect and enzyme alone for no effect
Vc quorum ag: inducers of Vibrio cholerae quorum light production without autoinducers; AID 588436; activation, % at 18.7 µM; V. cholerae BH1578 lux reporter, luminescence, 6 h; 350,000 tested, 0.16% active; in the data active = activation mostly above about 9.7%, no sharp cut-off; inconclusive = no clear call, values can overlap the other calls; inactive = mostly below about 3.7%
Bead autofluor: compound fluorescence in toxin protease inhibitor counterscreen; 360,000 tested, 3.1% active; fluorescence intensity (no concentration beside the values); compound autofluorescence counterscreen, microsphere flow cytometry; active compounds read high; in the data active = fluorescence intensity above about 16000; inconclusive = no clear call, values can overlap the other calls
Numbers without * were called inactive. Rule as the data show it, unless noted: active = inhibition above about 30%; inconclusive = no clear call, values can overlap the other calls; inactive = below that.

What do the screens show for `O=C(Nc1cccn(Cc2c(Cl)cccc2Cl)c1=O)c1ccccc1Cl`?
Anthrax LF inh2: -6.2; BoNT F protease: -4.6; BoNT-A LC inh2: inconclusive; Vc quorum ag: inactive; Bead autofluor: 21806*

Results for CC1(C)NC(=O)N(CCSc2ccc(Cl)cc2)C1=O ?
Anthrax LF inh2: -1.8; BoNT F protease: 3.0; BoNT-A LC inh2: 2.2; Vc quorum ag: inactive; Bead autofluor: 19822*

Results for Cc1cc(C(=O)Nc2ccccc2C(F)(F)F)no1 ?
Anthrax LF inh2: -1.1; BoNT F protease: -0.1; BoNT-A LC inh2: inconclusive; Vc quorum ag: 1.0; Bead autofluor: 24116*

Results for COCC(=O)NCCc1ccc(S(N)(=O)=O)cc1 ?
Anthrax LF inh2: 5.9; BoNT F protease: -16.2; BoNT-A LC inh2: -0.6; Vc quorum ag: inactive; Bead autofluor: 9174

What do the screens show for `O=C(NCN1CCN(c2ccccc2F)CC1)c1ccccc1`?
Anthrax LF inh2: -0.5; BoNT F protease: -1.9; BoNT-A LC inh2: -1.2; Vc quorum ag: inactive; Bead autofluor: 23676*

How did COc1ccc(N(CC(=O)Nc2ccc(C)cn2)S(=O)(=O)c2c(C)noc2C)cc1 do in these assays?
Anthrax LF inh2: -2.3; BoNT F protease: -6.0; BoNT-A LC inh2: -2.7; Vc quorum ag: 11.1; Bead autofluor: 17199*

How did COc1ccc(OC)c(-c2c[n+](=O)c3c(n2[O-])CCCC3)c1 do in these assays?
Anthrax LF inh2: -2.3; BoNT F protease: -2.5; BoNT-A LC inh2: 0.1; Vc quorum ag: -7.1; Bead autofluor: 6716

How did Cn1nc(C(F)(F)F)c(C(=O)Nc2cccc(Cl)c2)c1Cl do in these assays?
Anthrax LF inh2: -1.4; BoNT F protease: -8.8; BoNT-A LC inh2: -3.4; Vc quorum ag: inactive; Bead autofluor: 25124*

Results for CCCc1cc(=O)oc2cc(OC(C)C(=O)NCC3CCC(C(=O)O)CC3)ccc12 (stereo not drawn) ?
Anthrax LF inh2: -2.7; BoNT F protease: -4.1; BoNT-A LC inh2: 0.0; Vc quorum ag: -0.4; Bead autofluor: 5187

Results for O=C(CC1NCCNC1=O)NC1Cc2ccccc2C1 (stereo not drawn) ?
Anthrax LF inh2: -2.3; BoNT F protease: inconclusive; BoNT-A LC inh2: -5.3; Vc quorum ag: -0.4; Bead autofluor: 4501

Results for CC1CN(C(=O)C(c2ccccc2)c2ccccc2)CC(C)O1 (stereo not drawn) ?
Anthrax LF inh2: -5.4; BoNT F protease: -8.0; BoNT-A LC inh2: -5.8; Vc quorum ag: inactive; Bead autofluor: 25891*

Results for COCCNC(=O)CSc1nc2cc(OC)c(OC)cc2c(=O)n1Cc1ccc(OC)cc1 ?
Anthrax LF inh2: -1.2; BoNT F protease: -0.3; BoNT-A LC inh2: inconclusive; Vc quorum ag: -0.2; Bead autofluor: 22751*

How did OCCN(Cc1ccccc1)Cc1cccc(C(F)(F)F)c1 do in these assays?
Anthrax LF inh2: -2.5; BoNT F protease: 0.7; BoNT-A LC inh2: 0.5; Vc quorum ag: -0.2; Bead autofluor: 23013*

How did CCCCOC(=O)CCn1[nH]c(=O)c2ccccc2c1=O do in these assays?
Anthrax LF inh2: -2.3; BoNT F protease: 0.4; BoNT-A LC inh2: -0.8; Vc quorum ag: inactive; Bead autofluor: 22758*

What do the screens show for `COc1cccc(C(=O)CN(C(=O)c2ccc(Cl)c(Cl)c2)N2C(=O)c3ccccc3C2=O)c1`?
Anthrax LF inh2: 1.0; BoNT F protease: -6.8; BoNT-A LC inh2: inconclusive; Vc quorum ag: -0.2; Bead autofluor: 16849*

What do the screens show for `CCc1cc(C(=O)N(CCCOC)c2c(N)n(Cc3ccccc3)c(=O)[nH]c2=O)sc1C`?
Anthrax LF inh2: 2.5; BoNT F protease: 5.5; BoNT-A LC inh2: 1.3; Vc quorum ag: -2.8; Bead autofluor: 5129

What do the screens show for `Cc1c(NC(=O)C(C)N(c2ccccc2)S(C)(=O)=O)c(=O)n(-c2ccccc2)n1C` (stereo not drawn)?
Anthrax LF inh2: 0.0; BoNT F protease: 4.0; BoNT-A LC inh2: -1.1; Vc quorum ag: inactive; Bead autofluor: 4830

Results for O=C(COC(=O)c1ccccc1N1C(=O)C2C3CCC(C3)C2C1=O)c1ccccc1 (stereo not drawn) ?
Anthrax LF inh2: 0.9; BoNT F protease: 3.4; BoNT-A LC inh2: -0.5; Vc quorum ag: inactive; Bead autofluor: 2939

What do the screens show for `CC1CCCCN1C(=O)/C(=C\c1ccccc1)c1ccccc1` (stereo not drawn)?
Anthrax LF inh2: 0.4; BoNT F protease: 5.3; BoNT-A LC inh2: 5.2; Vc quorum ag: -0.2; Bead autofluor: 21700*

How did CCn1c(SCC(=O)Nc2ccc(NC(=O)c3ccco3)c(OC)c2)nc2ccccc2c1=O do in these assays?
Anthrax LF inh2: -0.7; BoNT F protease: -6.4; BoNT-A LC inh2: -4.2; Vc quorum ag: inactive; Bead autofluor: 20994*

What do the screens show for `COc1ccc(Cn2ccnc2)cc1Br`?
Anthrax LF inh2: -0.3; BoNT F protease: -4.6; BoNT-A LC inh2: -1.3; Vc quorum ag: 3.1; Bead autofluor: 23086*

How did O=C(Nc1ccc(O)cc1)C1CC=CCC1 (stereo not drawn) do in these assays?
Anthrax LF inh2: -4.2; BoNT F protease: -14.4; BoNT-A LC inh2: inconclusive; Vc quorum ag: -1.4; Bead autofluor: 18689*

How did CCCCC[C@@H]1C=C(C(=O)O)[C@H](c2ccc(OC)c(OC)c2)N1S(=O)(=O)c1ccc(C)cc1 do in these assays?
Anthrax LF inh2: 2.7; BoNT F protease: -8.3; BoNT-A LC inh2: -0.3; Vc quorum ag: -1.4; Bead autofluor: 3204

How did OC(CCCN1CCCCC1)(c1ccccc1)c1ccccc1 do in these assays?
Anthrax LF inh2: 0.5; BoNT F protease: -0.9; BoNT-A LC inh2: -0.5; Vc quorum ag: 6.2; Bead autofluor: 5914

How did CCc1cccc(OCC2Cn3c(nc4c3c(=O)[nH]c(=O)n4C)O2)c1 (stereo not drawn) do in these assays?
Anthrax LF inh2: 22.9; BoNT F protease: 2.2; BoNT-A LC inh2: 0.0; Vc quorum ag: inactive; Bead autofluor: 4145

How did CCCOC(=O)c1cccc(Nc2nc(-c3cccnc3)nc3ccccc23)c1 do in these assays?
Anthrax LF inh2: -3.1; BoNT F protease: -2.7; BoNT-A LC inh2: 1.1; Vc quorum ag: inactive; Bead autofluor: 3455

Results for COc1ccc(-n2nc(C(=O)NCC(=O)N3CCN(c4ccccn4)CC3)c3ccccc3c2=O)cc1 ?
Anthrax LF inh2: -1.7; BoNT F protease: -0.2; BoNT-A LC inh2: inconclusive; Vc quorum ag: -1.7; Bead autofluor: 22175*

Results for Nc1c(NCCCN2CCOCC2)c2ccccc2oc1=O ?
Anthrax LF inh2: 2.1; BoNT F protease: -5.1; BoNT-A LC inh2: -3.7; Vc quorum ag: 1.8; Bead autofluor: 21802*

Results for O=C(CCC(NC(=O)OCc1ccccc1)C(=O)OCC(=O)N1CCCCC1)OCC(=O)N1CCCCC1 (stereo not drawn) ?
Anthrax LF inh2: -7.9; BoNT F protease: 6.2; BoNT-A LC inh2: 2.9; Vc quorum ag: -5.6; Bead autofluor: 21055*

What do the screens show for `CCC(C)NC(=O)CCNS(=O)(=O)c1ccc(Br)cc1` (stereo not drawn)?
Anthrax LF inh2: -3.9; BoNT F protease: 2.1; BoNT-A LC inh2: 3.5; Vc quorum ag: -3.0; Bead autofluor: 21722*

What do the screens show for `NS(=O)(=O)c1ccc(NS(=O)(=O)c2ccc(NC(=O)C3CC3)cc2)cc1`?
Anthrax LF inh2: -0.5; BoNT F protease: 2.3; BoNT-A LC inh2: -1.6; Vc quorum ag: inactive; Bead autofluor: 4518

How did O=C(COC(=O)c1ccccc1NCCO)NNC(=O)c1cccs1 do in these assays?
Anthrax LF inh2: 1.2; BoNT F protease: 5.1; BoNT-A LC inh2: -0.2; Vc quorum ag: -0.7; Bead autofluor: inconclusive

How did CCCNC(=O)C1(C)CCN(C(=O)c2ccc3snnc3c2)C1 (stereo not drawn) do in these assays?
Anthrax LF inh2: 0.1; BoNT F protease: 4.6; BoNT-A LC inh2: 0.6; Vc quorum ag: -0.5; Bead autofluor: 2760

How did Cc1cc(C)n(CCNS(=O)(=O)c2ccccc2)n1 do in these assays?
Anthrax LF inh2: -2.9; BoNT F protease: -10.9; BoNT-A LC inh2: -1.6; Vc quorum ag: -0.1; Bead autofluor: 5735
